Gal4-VP16 FLuc = counter-screen for ROR gamma inhibitors: Gal4-VP16 reporter | Drosophila S2 Gal4-VP16 UAS-luciferase, luminescence, 20 h | Potency, µM (series often up to 53.6 µM), usual class: inhibitors | 310,000 tested, 3.5% active | AID 2546;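 further: Gal4-VP16 expression switched on by copper sulfate through the metallothionein promoter; nearly all actives have a fitted effect of over 50% in size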
B2AR arrestin = agonists driving beta-arrestin recruitment to human beta2-adrenergic receptor; Potency, µM (series often up to 46.1 µM), hits mostly activators; beta-arrestin recruitment to beta2AR, cell-based reporter; P07550; 330,000 tested, 0.02% active; further: nearly all actives have a fitted effect of over 65% in size
RORgamma inh = blocks mouse ROR gamma transcriptional activity | Potency, µM (series often up to 53.6 µM), hits mostly inhibitors | Drosophila S2 Gal4-RORgamma UAS-luciferase reporter, 20 h | 310,000 tested, 5.4% active | P51450; further: nearly all actives have a fitted effect of over 60% in size
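Luciferase reporter read in Schneider cells carrying Gal4-RORγ (mouse) and UAS-Photinus luciferase; cells given compound 1 h before 700 uM copper sulfate induction, then incubated 20 h at ambient temperature.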
TSHR antagonist = human thyrotropin receptor antagonism; activity change, negative = inhibition, % at 11.5 µM; AID 504810; P16473; TSHR-expressing cells, TSH-stimulated cAMP HTRF, 2 h; active compounds read low; 330,000 tested, 0.2% active;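 active means activity change below a set negative limit, meaning inhibition stronger than a set level, cut at about -70% in these data; inconclusive means activity change between two set negative limits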
Target sequence (P16473 whole entry, looked up): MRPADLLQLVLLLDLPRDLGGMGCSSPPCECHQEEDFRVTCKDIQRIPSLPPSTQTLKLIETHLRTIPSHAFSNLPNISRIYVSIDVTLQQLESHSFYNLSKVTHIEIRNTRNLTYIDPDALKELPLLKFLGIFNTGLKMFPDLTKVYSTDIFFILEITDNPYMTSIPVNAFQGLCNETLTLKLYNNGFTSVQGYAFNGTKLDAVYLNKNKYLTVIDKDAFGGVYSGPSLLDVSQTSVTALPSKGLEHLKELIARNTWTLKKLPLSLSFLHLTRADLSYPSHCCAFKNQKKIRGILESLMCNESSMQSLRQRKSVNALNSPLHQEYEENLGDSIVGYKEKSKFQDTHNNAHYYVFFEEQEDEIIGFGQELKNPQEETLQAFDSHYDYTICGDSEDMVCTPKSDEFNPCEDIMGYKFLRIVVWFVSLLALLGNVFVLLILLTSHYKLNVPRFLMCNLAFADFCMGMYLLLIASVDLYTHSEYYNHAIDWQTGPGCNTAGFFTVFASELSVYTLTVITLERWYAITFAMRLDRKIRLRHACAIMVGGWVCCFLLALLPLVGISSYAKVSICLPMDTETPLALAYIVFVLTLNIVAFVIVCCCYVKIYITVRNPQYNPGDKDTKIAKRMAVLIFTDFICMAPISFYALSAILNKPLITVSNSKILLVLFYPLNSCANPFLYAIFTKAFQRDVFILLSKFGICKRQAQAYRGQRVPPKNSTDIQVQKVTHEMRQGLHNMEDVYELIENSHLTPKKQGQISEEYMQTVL
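Read-out is FRET at 665 nm (cryptate excitation 337 nm) from a cryptate-tagged anti-cAMP antibody, competed by cell cAMP against cAMP-d2. Compounds are tested on freshly harvested TSHR cells challenged with 4nM TSH (EC80) for 2 hours at 37 deg C.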
ELG1 repair inh = ELG1-dependent DNA repair inhibition. HEK293T ELG1-luciferase reporter, luminescence, 16 h; DNA damage induced by 5-fluorouridine. Potency, µM (doses to about 46.1 µM), usual class: inhibitors. 330,000 tested, 2.3% active; further: nearly all actives have a fitted effect of over 55% in size
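Luminescence from the luciferase reporter, measured 30 min after ONE-Glo reagent at room temperature, was the read-out. Beforehand, 2,000 cells per well were exposed for 16 hr at 37 °C to 5-fluorouridine together with compound or vehicle.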
Large screens that a line does not name were inactive. Hits are enriched below; roughly 7.5% of the tested compounds scored in any of these assays. Unless noted, the call rests on the fitted dose curve; in most records, active means well fitted curve in the direction sought with a large enough effect; inconclusive means small, poorly fitted or top-dose-only effect, or another doubt; inactive means no such curve, though single readings can be large; an effect the other way counts as inactive or inconclusive.

COc1ccc2c(c1)O[C@@H](c1ccc3c(c1)OCO3)[C@H](O)C2=O	none (no result: B2AR arrestin, TSHR antagonist, ELG1 repair inh)
O=C(c1ccc2n[nH]nc2c1)N1CCN(c2ccc(C(F)(F)F)cn2)CC1	none (no result: Gal4-VP16 FLuc, RORgamma inh)
Fc1ccc2c(c1)c1n[nH]c(=S)nc1n2CCc1ccccc1	Gal4-VP16 FLuc 2.8µM, RORgamma inh 1.4µM
O=C(N/N=C1\NC(=O)C(CO)(CO)S1)c1ccccc1	none
C/C(=N/NC(=O)c1ccc(Cl)s1)c1cccnc1	Gal4-VP16 FLuc inconclusive, RORgamma inh 13µM
O=C1NC(=O)C2C3C=CC(C3)C12 (stereo not given)	none (no result: B2AR arrestin, TSHR antagonist, ELG1 repair inh)
COC(=O)C1=C(C)N(Cc2ccccc2)C(=NCc2ccccc2)N[C@H]1c1cccc(F)c1	RORgamma inh inconclusive
COc1ccc2c(Cl)c(C(=O)N/N=C/c3cccnc3)sc2c1	RORgamma inh inconclusive
CCN(CC)CCN(Cc1cc2cc(C)cc(C)c2[nH]c1=O)C(=S)NCc1ccco1	Gal4-VP16 FLuc inconclusive
O=C(/C=C/c1ccc(Cl)cc1Cl)NC(=S)Nc1ccccn1	Gal4-VP16 FLuc 5µM, RORgamma inh 2.8µM, ELG1 repair inh inconclusive
Cc1ccc(F)cc1NC(=S)NCCc1ccccc1	RORgamma inh inconclusive
Cc1nc(S(=O)(=O)N(C)c2ccccc2)c(C#N)c(C)c1Cl	ELG1 repair inh 23µM
Cc1nc(NC(=O)CC(C)C)sc1-c1csc(Nc2ccc(Cl)cc2Cl)n1	ELG1 repair inh 15µM
C=C1C2CC[C@@]3(C)C(c4ccoc4)OC(=O)C[C@@]13OC1CC(=O)C(C)(C)C(C(O)C(=O)OC)[C@]12C (stereo not given in full)	none (no result: B2AR arrestin, TSHR antagonist, ELG1 repair inh)
COc1cc(/C=N/NC(=S)NC2CC3C=CC2C3)cc(OC)c1OC (stereo not given)	Gal4-VP16 FLuc 4.5µM, B2AR arrestin inconclusive, RORgamma inh 1.8µM, ELG1 repair inh 18µM
Cc1ccc(Cc2cc(-c3ccc(C)cc3)n[nH]c2=O)cc1	none
CCOC(=O)C1(Nc2nccs2)Sc2ccccc2NC1=O (stereo not given)	ELG1 repair inh 7.3µM
COc1ccc(Nc2nc(N)nc(CSC(=S)N3CCN(C)CC3)n2)cc1	RORgamma inh inconclusive
COC(=O)c1ccc(-c2nn(C)c(=O)c3ccccc23)cc1	ELG1 repair inh inconclusive
Cc1nc(NCc2ccccc2)c2nc(-c3ccccc3)n(CCCN3CCCCC3C)c2n1 (stereo not given)	none (no result: B2AR arrestin, TSHR antagonist, ELG1 repair inh)
Cc1nnnn1/C(=C\c1ccccc1)C(=O)OCC(=O)N(C)C1CCS(=O)(=O)C1 (stereo not given)	RORgamma inh 11µM
CSc1nc2ccc(Nc3nc(N4CCOCC4)nc(N4CCOCC4)n3)cc2s1	RORgamma inh inconclusive, ELG1 repair inh 5.2µM (no result: Gal4-VP16 FLuc)
CCOc1ccc2ncc(S(=O)(=O)c3ccccc3)c(N3CCN(c4ccc(OC)cc4)CC3)c2c1	ELG1 repair inh 18µM
CCC1(C)Cc2c(sc3nc(NN)n(C)c(=O)c23)CO1 (stereo not given)	Gal4-VP16 FLuc 14µM, ELG1 repair inh inconclusive
Oc1c(CN2CCc3ccccc3C2)cc(Cl)c2cccnc12	Gal4-VP16 FLuc 1.1µM, B2AR arrestin 7.1µM, RORgamma inh 0.79µM, ELG1 repair inh inconclusive
O=C1NC[C@@H](c2ccccc2)OC(=O)[C@@H](Cc2ccc(F)cc2)CC/C=C/C[C@H]1CC(=O)N(CCO)Cc1ccccc1	ELG1 repair inh 13µM (no result: Gal4-VP16 FLuc, RORgamma inh)
COc1ccc(C(=O)N2CCC3(CCCN(Cc4nccs4)C3)CC2)cc1	none (no result: B2AR arrestin, TSHR antagonist, ELG1 repair inh)
CCc1cc2c(=O)n(Cc3ccco3)c(SCC(=O)NC3CCS(=O)(=O)C3)nc2s1 (stereo not given)	Gal4-VP16 FLuc inconclusive
O=C(CSc1cccc2cccnc12)Nc1ccccc1F	Gal4-VP16 FLuc inconclusive, RORgamma inh inconclusive
Cc1cccc(NC(=O)COc2ccc(Br)cc2/C=N/O)c1	Gal4-VP16 FLuc 5µM, RORgamma inh 5.6µM, ELG1 repair inh inconclusive
Cn1c(OCc2cccnc2)nc2c1c(=O)n(Cc1ccc(Br)cc1)c(=O)n2C	Gal4-VP16 FLuc inconclusive, RORgamma inh 3.55µM, ELG1 repair inh 16.4µM
c1ccc(-c2cn3c(n2)-c2ccccc2C3)cc1	Gal4-VP16 FLuc inconclusive, RORgamma inh 10µM, ELG1 repair inh inconclusive
COC(=O)N1c2ccccc2C23[C@@H]4CN5CCC[C@]6(CCC12C(O)(C6)C4=O)[C@H]53	none (no result: B2AR arrestin, TSHR antagonist, ELG1 repair inh)
OC1(c2ccc(F)cc2)CCN(Cc2cccnc2)CC1	none
CCOC(=O)c1cc(-c2ccc(F)cc2)nc2c1c(=O)[nH]c(=O)n2Cc1ccccc1	none

Screens (PubChem BioAssay)
